Laboratory results as given in PubChem BioAssay (Tox21).
Results filed as inconclusive are left out. Calls of active or inactive are those of the source. Unless noted, the call rests on the fitted dose curve.

Tests used:
[1] = qHTS assay to identify small molecule antagonists of the vitamin D receptor (VDR) signaling pathway - cell viability counter screen (AID 743225; active means well fitted curve in the direction sought with a large enough effect in the repeat runs; an effect the other way counts as inactive or inconclusive; further: on the % scale 0 is the no-effect control and ±100 the full control effect; nearly all actives have a fitted effect of over 50% in size)
Procedure, shortened: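 In this counter screen, VDR-bla HEK 293T cells receive test compound plus 3 nM final calcitriol for 16 h at 37C. Room-temperature steps of 2 h with the beta-lactamase substrate, then 30 min with CellTiter-Glo, precede the luminescence read.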

[2] = qHTS assay to identify small molecule agonists of the NFkB signaling pathway - cell viability counter screen (AID 1159515); further: series mostly up to about 61 µM; on the % scale 0 is the no-effect control and ±100 the full control effect; nearly all actives have a fitted effect of over 55% in size
Procedure, shortened: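 Counter screen run alongside the NFkB-bla agonist assay: ME-180 reporter cells exposed to compounds for 5 hr, then lysed with CellTiter-Glo in the same wells. Luminescence, read after 30 min, reflects viable cells.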

[3] = qHTS assay to identify small molecule agonists of the endoplasmic reticulum stress response signaling pathway (AID 1159516; active means well fitted activation curve with a large enough effect in the signal ratio in the repeat runs, not every such curve was filed as active; the % refers to the signal ratio; further: on the % scale 0 is the no-effect control and ±100 the full control effect)
Procedure, shortened: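 For this screen, HeLa cells stably carrying beta-lactamase under the ER stress response element received test compounds, positive controls or DMSO for 5 hr at 37 C; B/G FRET substrate was then added and dual-wavelength emission recorded.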

[4] = qHTS assay to identify small molecule agonists of the endoplasmic reticulum stress response signaling pathway - cell viability counter screen (AID 1159517); further: series mostly up to about 61 µM; on the % scale 0 is the no-effect control and ±100 the full control effect; nearly all actives have a fitted effect of over 50% in size
Procedure, shortened: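 In parallel with the ESRE reporter read, cytotoxicity was scored by CellTiter-Glo luminescence (30 min, room temperature) on HeLa ESRE-bla cells dosed for 5 hr.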

[5] = qHTS assay to identify small molecule antagonists of the retinoid-related orphan receptor gamma (ROR-gamma) signaling pathway - cell viability counter screen (AID 1159520; active means well fitted curve in the direction sought with a large enough effect in the repeat runs; an effect the other way counts as inactive or inconclusive; further: on the % scale 0 is the no-effect control and ±100 the full control effect; nearly all actives have a fitted effect of over 50% in size)
Procedure, shortened: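 Tet-on ROR gamma CHO cells were given compounds for 2 hr, then doxycycline hyclate at 1 uM final, and incubated 16 hr at 37 C. Viability was measured as ATP content by CellTiter-Glo luminescence.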

[6] = biological target: Nuclear receptor ROR-gamma (Homo sapiens) (UniProt P51449); experiment: qHTS assay to identify small molecule antagonists of the retinoid-related orphan receptor gamma (ROR-gamma) signaling pathway (AID 1159521; active means well fitted curve in the direction sought with a large enough effect in the repeat runs; an effect the other way counts as inactive or inconclusive;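 further: CHO cells with doxycycline inducible ROR-gamma driving an RORE luciferase reporter; top concentration of the series differs between compounds; on the % scale 0 is the no-effect control and ±100 the full control effect; nearly all actives have a fitted effect of over 50% in size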)
Procedure, shortened: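 Screening format: cell-based luciferase reporter in CHO cells with doxycycline-inducible RORγ. Compound pre-exposure lasts 2 h, doxycycline is 1 uM final, induction runs 16 h at 37 C, and ONE-Glo luminescence is read.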

[7] = qHTS assay to identify small molecule agonists of the AP-1 signaling pathway - cell viability counter screen (AID 1159525); further: nearly all actives have a fitted effect of over 55% in size
Procedure, shortened: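 Same-well cytotoxicity counter screen of the Tox21 10K library in ME-180 cells. The readout is ATP-dependent luminescence after 5 h compound treatment. Data are normalised to DMSO and tetra n-octyl ammonium bromide controls.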

[8] = qHTS assay to identify small molecule agonists of the AP-1 signaling pathway (AID 1159526); further: on the % scale 0 is the no-effect control and ±100 the full control effect
[9] = biological target: Retinoic acid receptor RXR-alpha (Homo sapiens) (UniProt P19793); experiment: qHTS assay to identify small molecule agonists of the RXR signaling pathway (AID 1159527); further: on the % scale 0 is the no-effect control and ±100 the full control effect; nearly all actives have a fitted effect of over 35% in size
Procedure, shortened: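 Fluorescence ratio readout (460 vs 530 nm) from GeneBLAzer RXR-alpha HEK 293T cells after 16 hr compound treatment; cells seeded 5 hr beforehand in low-serum, charcoal-stripped medium.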

[10] = qHTS assay to identify small molecule agonists of the RXR signaling pathway - cell viability counter screen (AID 1159529; active means well fitted curve in the direction sought with a large enough effect in the repeat runs; an effect the other way counts as inactive or inconclusive)
Procedure, shortened: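 Viability read-out for the RXR-alpha agonist qHTS: luminescent CellTiter-Glo signal after 30 min at RT. HEK 293T bla reporter cells, 2% charcoal-stripped FBS, 16 hr compound incubation; tetraoctyl ammonium bromide as cytotoxic control.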

Retinoic acid receptor RXR-alpha (Homo sapiens), sequence (P19793 whole entry, looked up): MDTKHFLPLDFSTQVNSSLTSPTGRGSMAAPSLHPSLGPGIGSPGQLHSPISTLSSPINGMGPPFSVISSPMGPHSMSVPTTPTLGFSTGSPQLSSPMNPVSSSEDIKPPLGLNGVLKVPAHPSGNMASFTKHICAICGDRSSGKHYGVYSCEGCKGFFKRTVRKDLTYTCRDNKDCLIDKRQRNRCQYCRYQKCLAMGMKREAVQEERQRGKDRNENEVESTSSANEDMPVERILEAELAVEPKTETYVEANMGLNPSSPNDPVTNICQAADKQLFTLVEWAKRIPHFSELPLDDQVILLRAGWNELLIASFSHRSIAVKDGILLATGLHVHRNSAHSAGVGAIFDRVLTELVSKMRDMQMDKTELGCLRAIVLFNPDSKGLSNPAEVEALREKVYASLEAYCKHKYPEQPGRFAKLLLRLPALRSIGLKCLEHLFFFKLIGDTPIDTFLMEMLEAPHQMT

CCN(C(C)=O)c1cccc(-c2ccnc3c(C#N)cnn23)c1
inactive: Potency [1] | Potency [2] | Potency [3] | Potency [4] | Potency [5] | Potency [6] | Potency [7] | Potency [8] | Potency [9] | Potency [10]

C=CCSSCC=C
inactive: Potency [1] | Potency [2] | Potency [3] | Potency [4] | Potency [5] | Potency [6] | Potency [7] | Potency [8] | Potency [9] | Potency [10]

O=C=NC1CCCCC1
inactive: Potency [1] | Potency [2] | Potency [3] | Potency [4] | Potency [5] | Potency [6] | Potency [7] | Potency [8] | Potency [9] | Potency [10]

CCOC(=O)NC(O)C(Cl)(Cl)Cl (stereo not drawn)
inactive: Potency [1] | Potency [2] | Potency [3] | Potency [4] | Potency [5] | Potency [6] | Potency [7] | Potency [8] | Potency [9] | Potency [10]

CC(CC(C(N)=O)(c1ccccc1)c1ccccc1)N(C)C (stereo not drawn)
inactive: Potency [1] | Potency [2] | Potency [3] | Potency [4] | Potency [5] | Potency [6] | Potency [7] | Potency [8] | Potency [10]

CCCCCCCCCCCCN=C(N)N
inactive: viability change, negative = cytotoxic [1] -22.1% [at 3.11 µM] | activity, negative = cytotoxic [2] -2.48% [at 3.12 µM] | activation [3] 0.217% [at 3.11 µM] | activity change, negative = cytotoxicity [4] 5.11% [at 3.11 µM] | activity, negative = cytotoxicity [5] -5.37% [at 3.27 µM] | activity change, negative = inhibition [6] -12% [at 3.27 µM] | viability change, negative = cytotoxic [7] -1.76% [at 2.72 µM] | activation [8] 1.6% [at 2.72 µM] | activity change, negative = cytotoxicity [10] -15.3% [at 2.72 µM]

SCc1ccccc1
inactive: Potency [2] | Potency [3] | Potency [4] | Potency [5] | Potency [6] | Potency [7] | Potency [8] | Potency [10]

CCOP(=S)(OCC)Oc1ccc(S(C)=O)cc1 (stereo not drawn)
inactive: Potency [1] | Potency [2] | Potency [3] | Potency [4] | Potency [5] | Potency [6] | Potency [7] | Potency [8] | Potency [9] | Potency [10]

O=C(O)CCCOc1ccc(Cl)cc1Cl
inactive: Potency [1] | Potency [2] | Potency [3] | Potency [4] | Potency [5] | Potency [6] | Potency [7] | Potency [8] | Potency [10]

CC(C)CCCCCCCOC(=O)c1ccccc1C(=O)OCCCCCCCC(C)C
inactive: Potency [2] | Potency [3] | Potency [4] | Potency [5] | Potency [6] | Potency [7] | Potency [8] | Potency [10]

Cc1cnc(C2=NC(C)(C(C)C)C(=O)N2)c(C(=O)O)c1 (stereo not drawn)
inactive: Potency [1] | Potency [2] | Potency [3] | Potency [4] | Potency [5] | Potency [6] | Potency [7] | Potency [8] | Potency [10]

Nc1ccc2c(c1)Cc1ccccc1-2
inactive: Potency [1] | Potency [2] | Potency [3] | Potency [4] | Potency [5] | Potency [6] | Potency [7] | Potency [8] | Potency [10]

C[C@H](N)[C@H](O)c1ccc(O)c(O)c1
inactive: Potency [1] | Potency [2] | Potency [3] | Potency [4] | Potency [5] | Potency [6] | Potency [7] | Potency [8] | Potency [9] | Potency [10]

COC(=O)Cc1ccccc1
inactive: Potency [2] | Potency [3] | Potency [4] | Potency [5] | Potency [6] | Potency [7] | Potency [8] | Potency [10]

CCCN(CCC)C(=O)Cc1c(-c2ccc(Cl)cc2)nc2ccc(Cl)cn12
inactive: Potency [1] | Potency [2] | Potency [3] | Potency [4] | Potency [5] | Potency [6] | Potency [7] | Potency [8] | Potency [9] | Potency [10]

CCCCC(CC)CO[N+](=O)[O-] (stereo not drawn)
inactive: Potency [1] | Potency [2] | Potency [3] | Potency [4] | Potency [5] | Potency [6] | Potency [7] | Potency [8] | Potency [10]

CCOP(=S)(S)OCC
inactive: Potency [1] | Potency [2] | Potency [3] | Potency [4] | Potency [5] | Potency [6] | Potency [7] | Potency [8] | Potency [10]

CC(=O)OC(c1ccccc1)C(Cl)(Cl)Cl (stereo not drawn)
inactive: Potency [2] | Potency [3] | Potency [4] | Potency [5] | Potency [6] | Potency [7] | Potency [8] | Potency [10]

CN(C)N
inactive: Potency [1] | Potency [2] | Potency [3] | Potency [4] | Potency [5] | Potency [6] | Potency [7] | Potency [8] | Potency [10]

CCCC[N+]1(C)[C@@H]2CC(OC(=O)[C@H](CO)c3ccccc3)C[C@H]1[C@@H]1O[C@@H]12 (stereo partly drawn)
inactive: Potency [1] | Potency [2] | Potency [3] | Potency [4] | Potency [5] | Potency [6] | Potency [7] | Potency [8] | Potency [10]

C=CCc1ccc(OC(=O)Cc2ccccc2)c(OC)c1
inactive: Potency [1] | Potency [2] | Potency [3] | Potency [4] | Potency [5] | Potency [6] | Potency [7] | Potency [8] | Potency [10]

CCCCC#N
inactive: Potency [1] | Potency [2] | Potency [3] | Potency [4] | Potency [5] | Potency [6] | Potency [7] | Potency [8] | Potency [10]

CC(C)(C)OOC(C)(C)CCC(C)(C)OOC(C)(C)C
inactive: Potency [1] | Potency [2] | Potency [3] | Potency [4] | Potency [5] | Potency [6] | Potency [7] | Potency [8] | Potency [10]

O=C(O)c1cc(I)cc(I)c1I
inactive: Potency [1] | Potency [2] | Potency [3] | Potency [4] | Potency [5] | Potency [6] | Potency [7] | Potency [8] | Potency [10]

C[C@]12CC[C@H]3[C@@H](CCC4=CC(=O)CC[C@@H]43)[C@@H]1CC[C@@H]2OC(=O)CCc1ccccc1
inactive: Potency [1] | Potency [2] | Potency [3] | Potency [4] | Potency [5] | Potency [6] | Potency [7] | Potency [8] | Potency [9]

O=C(NCNC(=O)NC1C(=O)NC(=O)N1CO)NC1C(=O)NC(=O)N1CO (stereo not drawn)
inactive: Potency [1] | Potency [2] | Potency [3] | Potency [4] | Potency [5] | Potency [6] | Potency [7] | Potency [8] | Potency [9] | Potency [10]
